Source: PubChem BioAssay
A selection: hits, their analogues and other compounds. The true share with any hit is near 2.2%.
FUS yeast rescue = qHTS for Suppressors of FUS Proteinopathy: Primary screen using FUS-linked yeast assay; S. cerevisiae FUS-expressing, growth rescue, OD600, 24 h; Potency, µM (doses to about 76.6 µM), most hits filed as activators; hit rate 0.24% among 390,000; AID 1347120, 2019;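 note: plate controls were DMSO vehicle for no effect and reference control for full effect; nearly all actives have a fitted effect of over 55% in size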
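Read-out: OD at 600 nm after 24hr at 30C, reporting rescue of FUS-induced yeast toxicity. Cells at OD 0.005 in galactose (2%) minimal medium; compounds tested in a dilution series; CP55940 titration from 92uM final as control.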
TDP43 rescue = qHTS of TDP-43 Inhibitors; TDP-43 expressing yeast growth rescue, BacTiter-Glo, 24 h; Potency, µM (series often up to 46.1 µM), inactives show at the highest dose growth rescue (activation), actives largely listed as activators; hit rate 1.8% among 410,000; AID 652104, 2013; note: % of control where 0% means no effect; nearly all actives have a fitted effect of over 50% in size
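Yeast cells expressing TDP-43 under galactose induction are exposed to compounds for 24 hr at 30 deg C. BacTiter-Glo luminescence measures growth, so protective compounds score as activators.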
Abeta rescue = qHTS for compounds that reverse cellular toxicity of Amyloid beta (A-beta) peptide in yeast: Primary Screen; AID 1347071, 2019; hit rate 0.063% among 410,000; Potency, µM (series often up to 46.1 µM), most hits filed as activators; yeast expressing A-beta42, growth rescue, OD600, 48 h; response scale: 0% DMSO, 100% iron-clioquinol control; note: nearly all actives have a fitted effect of over 55% in size
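Yeast A-beta toxicity model in growth medium with pinned compounds, 48 h at 30 C; growth read as absorbance at 600 nm. Normalized to FeCl3/clioquinol equimolar mix (positive) and DMSO (negative).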
aSyn rescue = qHTS of alpha-syn Inhibitors; Yeast expressing alpha-synuclein, growth rescue, BacTiter-Glo, 24 h; Potency, µM (doses to about 46.1 µM), inactives show top-dose growth rescue (activation), hits mostly activators; hit rate 0.14% among 370,000; AID 652106, 2013; note: % of control where 0% means no effect; nearly all actives have a fitted effect of over 65% in size
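Screening used galactose-induced yeast with toxic alpha-synuclein levels, exposed to compound for 24 hr at 30 deg C. Cell growth, read with BacTiter-Glo luminescence, gave the measured signal.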
Mito fusion yeast = qHTS Assay for Small Molecule Inhibitors of Mitochondrial Division or Activators of Mitochondrial Fusion; AID 485298, 2010; hit rate 0.23% among 320,000; S. cerevisiae fusion-defective mutant growth rescue, CellTiterGlo 48 h; Potency, µM (doses to about 46.1 µM), without a hit: top-dose growth rescue (activation), hits mostly activators; note: % of control where 0% means no effect; nearly all actives have a fitted effect of over 45% in size
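Read-out: ATP-based luminescence (CellTiterGlo, 10 min ambient) reporting growth of fusion-defective ts yeast after 48 hours at 37C on glycerol/ethanol YPEG medium in the presence of compound.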
Starred values were filed as active, the others as inactive; i = inactive; ? = inconclusive; . = no result shown; [ ] = dose if it differs, or a comment. Calls come from the whole dose curve; as a rule, active = well fitted curve in the direction sought with a large enough effect; inconclusive = small, poorly fitted or top-dose-only effect, or another doubt; inactive = no such curve, though single readings can be large; an effect the other way counts as inactive or inconclusive. Potency is the fitted concentration of half-maximal effect.

SMILES | FUS yeast rescue | TDP43 rescue | Abeta rescue | aSyn rescue | Mito fusion yeast
Cc1ccc(C(=O)Nc2nnc(SCc3cc(=O)n4ccc(C)cc4n3)s2)cc1 | i | 13% | i | . | .
COc1ccc(C(=O)/C=C2/C(=O)Nc3ccccc32)c(OC)c1 | i | 11µM* | i | -1% | -95%
Nc1ncc(S(=O)(=O)NCc2ccccc2)cn1 | i | 13% | i | . | .
COc1cccc(CNc2nc3cc(-c4ccccc4C)sc3c(=O)n2C)c1 | ? | 18µM* | i | ? | .
CCCNC(=O)c1cc(C2CCCN(C(=O)C3CCCCC3)C2)on1 (stereo not drawn) | i | 0% | i | -7% | .
CCC(=O)N1c2ccc(S(=O)(=O)N3CCN(c4ccccc4Cl)CC3)cc2CC1C (stereo not drawn) | ? | 35µM* | i | 8% | 14%
Cc1ccc(-n2cc3c(-c4cccc(Br)c4)nnc(C)c3n2)cc1 | ? | ? | i | 0% | -3%
CCC(=O)NC(c1ccco1)c1cc(Cl)c2cccnc2c1O (stereo not drawn) | i | 17% | i | 11µM* | 9%
COc1ccccc1CNC(=O)c1ccc(N2CCCC2)c(NC(=O)NCc2ccc(C)cc2)c1 | i | 21% | i | . | .
Cc1cc(=O)oc2cc(O)ccc12 | i | 12% | i | -8% | .
Cc1ccc(N2C(S)=C(C#N)C(=O)NC23CCCCC3)cc1 | . | 22µM* | i | 1% | 1%
COc1ccc(Oc2cnn(-c3ccccc3)c(=O)c2Br)cc1 | i | 13µM* | i | 1% | 6%
CC(C)(C)Cc1c(-c2ccco2)nc2ccc(Cl)cn12 | i | 11µM* | i | ? | .
COc1ccc(C(=O)N/N=C/C(Br)=C/c2ccccc2)cc1 | i | 2% | i | -12% | -1%
Cc1cccc(CCNC(=O)CN(c2ccc(C(C)C)cc2)S(=O)(=O)c2c(C)nn(C)c2C)c1 | i | 15% | i | . | .
O=C(O)CC1CC(O)CCC1=O (stereo not drawn) | i | 3% | i | -1% | .
Cc1ccc(NC(=O)c2cc(=O)c3ccccc3o2)c(C)c1 | i | 6% | i | -2% | 20%
C=CCn1c(C)cc(C(=O)CSc2nnc(NC(C)C)s2)c1C | i | 22% | i | -10% | -15%
CC(=O)Oc1ccc2nc(/C=C/c3ccccc3)oc(=O)c2c1 | i | 3.5µM* | i | 0% | -1%
COc1ccc(NC(=O)CC2(CC(=O)O)CCCC2)cn1 | i | 13µM* | i | 4% | -7%
CC12CN3CC(C)(CN(C1)C3c1ccc(OCc3ccccc3)cc1)C2=O (stereo not drawn) | i | 20µM* | i | . | .
Cc1ccc(Nc2nc3ccccc3c3nnc(C)n23)cc1Cl | i | 13% | i | . | .
O=C(O)Cn1nc(-c2ccccc2)cc1-c1ccccc1 | i | 19% | i | -5% | 0%
Cc1[nH]c2ccccc2c1-c1csc(NC(=O)CSCCO)n1 | i | -4% | i | 1% | 20µM*
COc1ccccc1NC(=O)Cc1ccc(-c2ccccc2)cc1 | i | 16µM* | i | -12% | 27%
SMILES | FUS yeast rescue | TDP43 rescue | Abeta rescue | aSyn rescue | Mito fusion yeast
CCc1ccccc1OCC(=O)Nc1ccc(F)c(S(=O)(=O)N2CCOCC2)c1 | i | 16µM* | i | 7% | 8%
Cc1nc2ccc(NC(=O)c3ccc(F)cc3Cl)cc2c(=O)[nH]1 | i | . | . | . | .
Cc1ccccc1N(CC(=O)N1CCN(Cc2ccccc2)CC1)S(C)(=O)=O | i | 14% | i | -3% | .
Cc1ccc(-n2ncc3c(N4CCN(CCO)CC4)ncnc32)cc1Cl | i | -15% | i | . | .
O=S(=O)(NCCc1csc(-c2cccnc2)n1)c1ccc(F)cc1 | . | 14µM* | i | -13% | -1%
O=C(CSc1nnc(COc2ccc(Cl)cc2)n1Cc1ccco1)Nc1ccc2c(c1)OCO2 | i | . | . | . | .
Nc1nc2c(s1)COc1ccccc1-2 | i | -59% | i | -35% | 28%
Cc1cc(/C=C(\C#N)C(N)=O)c(C)n1-c1ccc(N2CCOCC2)c([N+](=O)[O-])c1 | i | 9% | i | 10% | 13%
CCOC(=O)c1sc(-c2ccccc2)cc1N | i | 7.1µM* | i | 16% | -2%
C[C@@H]1CC2[C@@H]3CC[C@H]4CC(=O)CC[C@]4(C)C3=CC[C@]2(C)[C@@]1(O)C(=O)CO (stereo partly drawn) | i | 10µM* | i | 15% | ?
O=S(=O)(c1cccnc1)N1CCN(c2nc(-c3cccs3)nc3ccccc23)CC1 | . | . | . | 0% | .
O=C(NC12CC3CC(CC(C3)C1)C2)c1ccc([N+](=O)[O-])o1 | i | 20µM* | i | -28% | ?
Nc1c2c(=O)oc(-c3ccccc3)cc2nn1-c1ccccc1 | i | 14µM* | i | 25% | 10%
CCN=C1SC(C(=O)Nc2cccc(OCC)c2)CC(=O)N1CC (stereo not drawn) | i | -7% | i | 2% | -5%
CCC(=O)Oc1ccc(-c2nc3ccccc3c(=O)o2)cc1 | i | 4µM* | i | . | .
COC(=O)C1=C(C(=O)OC)SC(=C2C(=S)C(C)(C)N(C(=O)C(C)C)c3ccccc32)S1 | i | 3.2µM* | i | ? | 2%
Cc1ccccc1Cn1ccc2ccc(-c3ccc4ccn(Cc5ccccc5)c4c3)cc21 | i | . | . | . | .
COc1ccc(CCNS(=O)(=O)c2cc(-c3cc(C)no3)ccc2OC)cc1OC | i | 3% | i | . | .
O=C(Nc1ccccc1)N1CCC(c2ccccc2)C1 (stereo not drawn) | i | 28% | i | -5% | 0%
Cc1nnc(Sc2nc3ccccc3o2)c2ccccc12 | i | 14µM* | i | ? | -16%
CCOCCCn1c(SCC(=O)NCc2ccco2)nc2c(sc3ccccc32)c1=O | i | 18% | i | . | -1%
CN(C)c1ccc(/C=C2\C=Cc3ccccc32)c(Cl)c1 | . | . | . | -3% | .
COc1ccccc1N1CCN(C(=O)COc2ccccc2C#N)CC1 | i | ? | i | . | .
CCOc1ccccc1NC(=O)CSc1ccccc1 | i | 14µM* | i | 3% | 0%
O=C(O)c1ccccc1CSc1nc2ccccc2o1 | i | ? | i | 6% | 5%
